# Columns and labels:
# [1] = target: Serine/threonine-protein kinase pim-2 (Homo sapiens) (UniProt Q9P1W9); details: at 1 µM;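 further: each value is a mean of the inhibition measurements against the kinase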
# [2] = target: Serine/threonine-protein kinase pim-3 (Homo sapiens) (UniProt Q86V86); details: at 0.1 µM
# [3] = target: Serine/threonine-protein kinase pim-3 (Homo sapiens) (UniProt Q86V86); details: at 1 µM
# [4] = target: T1, MAP kinase-activated protein kinase 5 (Homo sapiens) (UniProt Q8IW41); details: at 0.1 µM
# T1 sequence (whole entry): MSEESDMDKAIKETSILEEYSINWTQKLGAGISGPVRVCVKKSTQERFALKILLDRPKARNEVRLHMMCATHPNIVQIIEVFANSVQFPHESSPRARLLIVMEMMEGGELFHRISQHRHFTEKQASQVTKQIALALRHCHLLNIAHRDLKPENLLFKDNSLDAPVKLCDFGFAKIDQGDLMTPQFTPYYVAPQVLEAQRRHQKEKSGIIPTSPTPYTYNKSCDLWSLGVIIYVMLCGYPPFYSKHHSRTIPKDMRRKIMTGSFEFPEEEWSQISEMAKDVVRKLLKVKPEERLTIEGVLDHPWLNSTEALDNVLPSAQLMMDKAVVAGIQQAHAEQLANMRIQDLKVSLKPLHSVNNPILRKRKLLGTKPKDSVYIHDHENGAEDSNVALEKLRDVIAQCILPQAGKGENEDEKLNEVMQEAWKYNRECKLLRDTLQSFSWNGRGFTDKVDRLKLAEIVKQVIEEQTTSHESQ
# [5] = target: T1, MAP kinase-activated protein kinase 5 (Homo sapiens); details: at 1 µM
# [6] = target: Serine/threonine-protein kinase SIK1 (Homo sapiens) (UniProt P57059); details: at 0.1 µM
# [7] = target: Serine/threonine-protein kinase SIK1 (Homo sapiens) (UniProt P57059); details: at 1 µM
# [8] = target: Serine/threonine-protein kinase SIK2 (Homo sapiens) (UniProt Q9H0K1); details: at 0.1 µM
# [9] = target: Serine/threonine-protein kinase SIK2 (Homo sapiens) (UniProt Q9H0K1); details: at 1 µM
# [10] = target: T2, Serine/threonine-protein kinase TBK1 (Homo sapiens) (UniProt Q9UHD2); details: at 0.1 µM
# T2 sequence (whole entry): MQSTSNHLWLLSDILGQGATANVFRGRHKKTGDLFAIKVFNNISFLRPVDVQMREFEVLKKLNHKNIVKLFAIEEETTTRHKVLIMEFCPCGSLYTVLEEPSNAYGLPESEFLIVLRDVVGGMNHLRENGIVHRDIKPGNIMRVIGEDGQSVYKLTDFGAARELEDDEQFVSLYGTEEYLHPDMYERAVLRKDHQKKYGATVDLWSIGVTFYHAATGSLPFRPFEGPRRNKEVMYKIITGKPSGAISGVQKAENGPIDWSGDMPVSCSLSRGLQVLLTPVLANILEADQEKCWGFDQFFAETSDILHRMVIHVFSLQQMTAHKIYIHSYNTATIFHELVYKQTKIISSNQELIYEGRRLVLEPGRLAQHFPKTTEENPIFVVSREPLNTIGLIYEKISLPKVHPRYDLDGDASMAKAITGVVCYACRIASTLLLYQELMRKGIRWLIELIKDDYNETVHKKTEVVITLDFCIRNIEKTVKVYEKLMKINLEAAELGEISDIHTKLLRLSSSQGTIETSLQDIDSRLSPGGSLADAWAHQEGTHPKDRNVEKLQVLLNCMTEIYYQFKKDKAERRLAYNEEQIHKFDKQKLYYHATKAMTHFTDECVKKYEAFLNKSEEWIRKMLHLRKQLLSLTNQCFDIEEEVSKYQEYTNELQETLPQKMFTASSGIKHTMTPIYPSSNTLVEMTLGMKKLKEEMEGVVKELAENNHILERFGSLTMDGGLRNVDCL
# [11] = target: T2, Serine/threonine-protein kinase TBK1 (Homo sapiens); details: at 1 µM
# [12] = target: T3, Testis-specific serine/threonine-protein kinase 1 (Homo sapiens) (UniProt Q9BXA7); details: at 0.1 µM
# T3 sequence (whole entry): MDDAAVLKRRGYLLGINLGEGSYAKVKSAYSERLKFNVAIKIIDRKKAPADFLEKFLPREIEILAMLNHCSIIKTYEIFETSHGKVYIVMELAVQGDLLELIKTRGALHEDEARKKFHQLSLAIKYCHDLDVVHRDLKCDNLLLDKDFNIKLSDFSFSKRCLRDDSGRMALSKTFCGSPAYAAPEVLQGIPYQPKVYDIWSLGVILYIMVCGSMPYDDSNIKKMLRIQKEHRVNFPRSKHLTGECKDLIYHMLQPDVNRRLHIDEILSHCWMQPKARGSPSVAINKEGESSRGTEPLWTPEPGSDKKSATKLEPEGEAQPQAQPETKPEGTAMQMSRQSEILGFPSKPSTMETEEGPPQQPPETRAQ
# [13] = target: T3, Testis-specific serine/threonine-protein kinase 1 (Homo sapiens); details: at 1 µM
# [14] = target: T4, Testis-specific serine/threonine-protein kinase 2 (Homo sapiens) (UniProt Q96PF2); details: at 0.1 µM
# T4 sequence (whole entry): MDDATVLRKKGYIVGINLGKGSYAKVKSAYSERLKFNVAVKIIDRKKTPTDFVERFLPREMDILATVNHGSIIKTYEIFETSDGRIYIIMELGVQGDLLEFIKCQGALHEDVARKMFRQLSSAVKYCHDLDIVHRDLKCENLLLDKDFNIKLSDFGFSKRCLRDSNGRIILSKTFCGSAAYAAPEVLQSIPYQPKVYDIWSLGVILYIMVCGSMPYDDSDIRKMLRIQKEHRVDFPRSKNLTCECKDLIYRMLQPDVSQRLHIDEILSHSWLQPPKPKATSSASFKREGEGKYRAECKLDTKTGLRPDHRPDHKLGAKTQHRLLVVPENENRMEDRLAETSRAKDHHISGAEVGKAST
# [15] = target: T4, Testis-specific serine/threonine-protein kinase 2 (Homo sapiens); details: at 1 µM
# [16] = target: Casein kinase I isoform alpha (Homo sapiens) (UniProt P48729); details: at 0.1 µM
# [17] = target: Casein kinase I isoform alpha (Homo sapiens) (UniProt P48729); details: at 1 µM
# [18] = target: Casein kinase I isoform gamma-1 (Homo sapiens) (UniProt Q9HCP0); details: at 0.1 µM
# [19] = target: Casein kinase I isoform gamma-1 (Homo sapiens) (UniProt Q9HCP0); details: at 1 µM
# [20] = target: Casein kinase I isoform gamma-2 (Homo sapiens) (UniProt P78368); details: at 0.1 µM;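 further: values are mean inhibition figures reported as part of the GSK PKIS dataset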
# Casein kinase I isoform gamma-2 (Homo sapiens), sequence (P78368 whole entry, looked up, canonical isoform): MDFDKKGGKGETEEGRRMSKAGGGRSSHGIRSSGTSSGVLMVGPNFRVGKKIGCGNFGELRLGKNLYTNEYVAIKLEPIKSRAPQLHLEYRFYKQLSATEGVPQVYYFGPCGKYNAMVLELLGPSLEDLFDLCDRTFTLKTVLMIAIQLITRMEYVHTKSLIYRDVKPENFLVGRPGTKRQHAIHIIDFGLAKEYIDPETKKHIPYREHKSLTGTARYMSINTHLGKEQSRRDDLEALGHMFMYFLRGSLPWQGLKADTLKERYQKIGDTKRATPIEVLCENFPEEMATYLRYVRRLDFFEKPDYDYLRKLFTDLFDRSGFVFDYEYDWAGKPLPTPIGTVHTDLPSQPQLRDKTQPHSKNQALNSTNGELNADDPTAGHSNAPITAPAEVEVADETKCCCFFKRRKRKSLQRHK
# Serine/threonine-protein kinase SIK2 (Homo sapiens), sequence (Q9H0K1 whole entry, looked up): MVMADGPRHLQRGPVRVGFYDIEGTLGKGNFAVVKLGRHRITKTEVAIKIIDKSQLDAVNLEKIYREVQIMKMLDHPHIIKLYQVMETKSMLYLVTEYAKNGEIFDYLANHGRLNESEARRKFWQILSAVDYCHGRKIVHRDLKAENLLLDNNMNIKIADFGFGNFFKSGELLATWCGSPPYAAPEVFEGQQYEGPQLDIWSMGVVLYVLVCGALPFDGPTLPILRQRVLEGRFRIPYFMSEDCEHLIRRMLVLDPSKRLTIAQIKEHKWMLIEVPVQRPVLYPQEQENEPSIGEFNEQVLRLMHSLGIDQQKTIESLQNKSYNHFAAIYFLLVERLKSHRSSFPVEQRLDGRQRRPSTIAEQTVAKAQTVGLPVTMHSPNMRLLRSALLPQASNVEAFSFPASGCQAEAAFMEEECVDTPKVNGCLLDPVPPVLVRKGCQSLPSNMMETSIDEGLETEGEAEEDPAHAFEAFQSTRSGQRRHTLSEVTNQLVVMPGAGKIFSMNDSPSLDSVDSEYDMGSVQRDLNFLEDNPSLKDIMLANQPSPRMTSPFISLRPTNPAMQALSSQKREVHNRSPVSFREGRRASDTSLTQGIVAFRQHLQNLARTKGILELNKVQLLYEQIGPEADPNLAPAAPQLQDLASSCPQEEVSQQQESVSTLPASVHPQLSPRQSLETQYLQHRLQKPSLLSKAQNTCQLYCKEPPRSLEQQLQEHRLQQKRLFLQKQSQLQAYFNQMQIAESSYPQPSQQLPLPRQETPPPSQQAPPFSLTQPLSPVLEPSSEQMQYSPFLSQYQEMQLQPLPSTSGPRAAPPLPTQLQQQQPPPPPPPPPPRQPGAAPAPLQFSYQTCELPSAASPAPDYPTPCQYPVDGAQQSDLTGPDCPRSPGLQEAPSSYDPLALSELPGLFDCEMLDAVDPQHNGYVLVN
# Serine/threonine-protein kinase SIK1 (Homo sapiens), sequence (P57059 whole entry): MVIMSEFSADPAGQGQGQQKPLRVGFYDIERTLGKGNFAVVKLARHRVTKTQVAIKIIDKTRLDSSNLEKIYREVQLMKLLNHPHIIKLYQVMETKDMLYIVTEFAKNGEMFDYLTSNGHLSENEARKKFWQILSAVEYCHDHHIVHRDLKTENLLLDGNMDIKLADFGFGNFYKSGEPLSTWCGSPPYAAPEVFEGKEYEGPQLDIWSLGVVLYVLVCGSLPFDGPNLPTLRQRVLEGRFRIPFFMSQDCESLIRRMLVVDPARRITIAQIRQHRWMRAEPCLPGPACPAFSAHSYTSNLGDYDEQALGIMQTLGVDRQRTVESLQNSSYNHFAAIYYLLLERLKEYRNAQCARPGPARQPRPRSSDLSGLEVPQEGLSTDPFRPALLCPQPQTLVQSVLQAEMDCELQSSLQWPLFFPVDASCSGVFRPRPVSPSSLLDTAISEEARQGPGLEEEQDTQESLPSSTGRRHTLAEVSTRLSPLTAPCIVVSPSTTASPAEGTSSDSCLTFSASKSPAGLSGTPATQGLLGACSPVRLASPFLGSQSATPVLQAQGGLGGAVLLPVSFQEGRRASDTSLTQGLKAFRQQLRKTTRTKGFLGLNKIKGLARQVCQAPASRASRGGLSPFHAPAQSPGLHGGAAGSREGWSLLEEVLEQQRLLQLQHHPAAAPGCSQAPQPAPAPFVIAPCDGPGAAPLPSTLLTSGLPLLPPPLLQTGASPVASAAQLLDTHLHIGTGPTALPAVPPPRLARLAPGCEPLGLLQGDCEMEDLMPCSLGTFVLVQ
# Casein kinase I isoform alpha (Homo sapiens), sequence (P48729 2-337 limits assumed): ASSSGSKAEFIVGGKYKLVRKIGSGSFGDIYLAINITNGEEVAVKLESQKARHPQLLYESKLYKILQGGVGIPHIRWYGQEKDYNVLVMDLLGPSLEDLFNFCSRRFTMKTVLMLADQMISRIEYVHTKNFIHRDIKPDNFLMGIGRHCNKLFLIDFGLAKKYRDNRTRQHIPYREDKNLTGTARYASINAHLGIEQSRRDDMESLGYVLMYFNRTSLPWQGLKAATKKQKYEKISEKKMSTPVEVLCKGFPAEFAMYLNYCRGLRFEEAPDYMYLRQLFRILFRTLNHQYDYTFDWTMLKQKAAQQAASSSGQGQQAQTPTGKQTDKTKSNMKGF
# Casein kinase I isoform gamma-1 (Homo sapiens), sequence (Q9HCP0 whole entry, looked up, canonical isoform): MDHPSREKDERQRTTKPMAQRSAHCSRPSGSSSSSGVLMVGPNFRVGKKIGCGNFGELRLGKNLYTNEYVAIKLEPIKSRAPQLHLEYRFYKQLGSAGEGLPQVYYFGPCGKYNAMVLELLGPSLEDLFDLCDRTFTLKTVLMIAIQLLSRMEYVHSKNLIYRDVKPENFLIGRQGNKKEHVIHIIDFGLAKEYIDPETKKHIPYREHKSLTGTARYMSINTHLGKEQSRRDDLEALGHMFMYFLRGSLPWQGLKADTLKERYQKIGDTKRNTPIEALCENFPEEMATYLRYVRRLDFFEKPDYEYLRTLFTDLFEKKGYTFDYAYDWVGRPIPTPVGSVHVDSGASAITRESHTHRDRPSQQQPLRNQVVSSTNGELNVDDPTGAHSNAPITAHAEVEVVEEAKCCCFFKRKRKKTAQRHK
# Serine/threonine-protein kinase pim-2 (Homo sapiens), sequence (Q9P1W9 whole entry, looked up): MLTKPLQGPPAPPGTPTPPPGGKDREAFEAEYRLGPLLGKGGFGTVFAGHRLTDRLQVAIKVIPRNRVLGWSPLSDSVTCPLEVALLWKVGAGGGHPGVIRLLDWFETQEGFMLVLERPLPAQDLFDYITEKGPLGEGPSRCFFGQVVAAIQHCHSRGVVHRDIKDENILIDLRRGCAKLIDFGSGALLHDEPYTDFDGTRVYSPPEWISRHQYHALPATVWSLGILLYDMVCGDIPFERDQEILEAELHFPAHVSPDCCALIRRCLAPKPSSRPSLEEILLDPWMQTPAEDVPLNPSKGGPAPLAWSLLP
Structure (SMILES),inhibition [1],inhibition [2],inhibition [3],inhibition [4],inhibition [5],inhibition [6],inhibition [7],inhibition [8],inhibition [9],inhibition [10],inhibition [11],inhibition [12],inhibition [13],inhibition [14],inhibition [15],inhibition [16],inhibition [17],inhibition [18],inhibition [19],inhibition [20]
CCOc1ccc2c(-c3ccnc(Nc4cc(OC)cc(C(F)(F)F)c4)n3)cnn2n1,-0.11%,1.13%,1.42%,-0.27%,-0.8%,2.02%,6.72%,-0.16%,2.02%,-0.57%,37%,0.8%,0.89%,0.22%,-0.73%,2.19%,3.91%,-0.62%,1.33%,-0.22%
Cc1cc(O)cc(C)c1/C=C/c1cncc(C(=O)OC(C)(C)C)c1,1.55%,-1.42%,2.22%,0.68%,1.6%,18.8%,71.9%,10.5%,12.3%,2.04%,2.33%,2.62%,1.67%,1.48%,1.69%,1.27%,3.48%,2.21%,2.97%,1.74%
CN1CCC(n2cnc(-c3ccc(F)cc3)c2-c2ccnc(NCCO)n2)CC1,2.65%,1.55%,5.22%,1.7%,4.06%,2.04%,6.87%,4.44%,16.6%,-0.04%,7.57%,4.44%,6.56%,3.07%,4.33%,37%,73.4%,4.15%,8.74%,2.94%
O=C(O[C@H]1CN[C@H](C#Cc2cc3ncnc(Nc4ccc5c(ccn5Cc5cc(F)ccc5F)c4)c3s2)C1)N1CCOCC1,0.17%,-1.4%,-2.6%,1.04%,0.93%,5.35%,7.23%,2.92%,7.13%,2.75%,2.11%,3.63%,4.15%,2.52%,1.57%,2.93%,5.4%,4.17%,5.41%,3.09%
COc1cc(Nc2ncc(-c3ccccc3)o2)cc(OC)c1,0.6%,0.03%,-0.34%,1.24%,2.34%,6.1%,20.6%,7.38%,33.8%,2.71%,4.2%,4.25%,4.53%,2.32%,2.49%,4.52%,3.47%,4.39%,4.78%,4.11%
Fc1ccc(Nc2nccc(-c3c(-c4ccc(C(F)(F)F)cc4)nn4ncccc34)n2)cc1F,5.02%,-0.88%,-1%,0.6%,-0.23%,5.43%,3.1%,3.76%,2.08%,-0.07%,5.12%,2.94%,0.83%,0.43%,-1.83%,8.3%,5.37%,3.69%,4.68%,1.53%
Cc1cc(O)cc(C)c1/C=C/c1cncc(C(N)=O)c1,0.5%,-0.22%,-1.42%,0.25%,-0.19%,48.9%,89%,6.79%,37.5%,2.21%,1.71%,0.78%,0.81%,0.45%,-0.39%,-2.11%,2.52%,2.23%,3.19%,1.83%
O=C(O[C@H]1CN[C@H](C#Cc2cc3ncnc(Nc4ccc5c(cnn5Cc5ccccc5)c4)c3s2)C1)N1CCOCC1,-0.51%,-0.77%,-0.59%,-0.48%,-1.44%,-1.61%,-0.04%,-3.57%,1.23%,-0.69%,1.41%,0.75%,-0.13%,-0.69%,-1.3%,-2.11%,0.76%,-0.81%,0.82%,-0.61%
COc1cccc(-n2ncc3c(N/N=C/c4ccc(C(=O)NCCN(C)C)cc4)ncnc32)c1,0.88%,0.5%,3.82%,0.76%,0.52%,18.3%,61.2%,34.6%,76%,2.76%,11.2%,1.35%,0.43%,-0.44%,-0.81%,1.58%,7.14%,2.73%,11.7%,1.5%

# From ChEMBL document CHEMBL1961873, “Compounds: GSK PKIS; Assays: Nanosyn kinase panel” (2012)
